Most compounds without a hit are left out; they make up all but 0.37% or so of the library.
Rab2 wt GTP: changes GTP binding to wildtype dog Rab2A, up or down | GST-Rab2 wt beads, Bodipy-GTP binding, flow cytometry | GTP binding activity, % at 10 µM | 0.19% of 190,000 active;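 active means GTP binding activity at least 20 points away from 100%, either lowered or raised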;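 further: 0% = beads with excess unlabeled GTP and 100% = no-compound control corrected for plate trend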
Rab7 wt GTP bind: alters GTP binding to wildtype dog Rab7 | GST-Rab7 beads, fluorescent GTP binding, flow cytometry; actives lie on both sides; untreated = 100%, excess cold GTP = 0% | GTP binding activity (percent of control), % at 10 µM | 0.055% of 190,000 active | AID 758;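 active means fluorescent GTP binding to Rab7 beads changed by at least 20 points from the 100% baseline, either direction, mostly lower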;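 further: median green fluorescence of bound Bodipy-FL-GTP per Rab7 bead population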
HRas wt GTP bind: modulators of GTP binding to human HRas wildtype; GST-Ras wt beads, Bodipy-FL-GTP binding, flow cytometry; actives lie on both sides; GTP binding activity, % at 10 µM; 0.14% of 190,000 active;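 active means GTP binding activity at least 20% away from the 100% baseline, either lowered as inhibitor or raised as activator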;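 further: 0% = unlabeled GTP competition control and 100% = no-compound control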
Target sequence (P01112 whole entry, looked up): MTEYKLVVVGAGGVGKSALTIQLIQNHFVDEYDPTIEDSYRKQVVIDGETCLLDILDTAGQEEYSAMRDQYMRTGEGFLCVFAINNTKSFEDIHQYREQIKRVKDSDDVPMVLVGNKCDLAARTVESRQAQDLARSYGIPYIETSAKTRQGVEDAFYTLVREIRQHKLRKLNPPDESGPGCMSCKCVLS
Rac1 wt modul: human Rac1 wildtype GTP binding, inhibitors and activators | GTP binding activity (% of control), % at 10 µM | 0.27% of 190,000 active | P63000 | GST-Rac1 beads, fluorescent GTP binding, flow cytometry; actives lie on both sides; 0 = cold GTP competed, 100 = untreated | AID 757;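 active means GTP binding activity at least 20 points away from the 100% control level, either lower or higher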
Rac1 act GTP bind: modulators of GTP binding to human Rac1 activated mutant. GST-Rac1 activated beads, fluorescent GTP binding, flow cytometry; actives lie on both sides; 100% means binding = to untreated wells. percent activity (GTP binding), % at 10 µM. 0.11% of 190,000 active. AID 764;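 active means GTP binding at least 20 percentage points away from the 100% baseline, in either direction, so actives lie on both sides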
Cdc42 wt: human Cdc42 wildtype GTP binding change, either direction; GST-Cdc42 beads, Bodipy-GTP binding, flow cytometry; actives lie on both sides; P60953; 0.2% of 190,000 active; AID 761; percent activity (GTP binding), % at 10 µM;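 active means percent activity GTP binding at least 20 points away from the 100% baseline, either down as inhibitor or up as activator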;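 further: median bead fluorescence of bound Bodipy-FL-GTP at 100 nM; 0% = excess unlabeled GTP control and 100% = no compound control; below 100% means less GTP binding so inhibitor and above means activator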
Target sequence (P60953 whole entry, looked up): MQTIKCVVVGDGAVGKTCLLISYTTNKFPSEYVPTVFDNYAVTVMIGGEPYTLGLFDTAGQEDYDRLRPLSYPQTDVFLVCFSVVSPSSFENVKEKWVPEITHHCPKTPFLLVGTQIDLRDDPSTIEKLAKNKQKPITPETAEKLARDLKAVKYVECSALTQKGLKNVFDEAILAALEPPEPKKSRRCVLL
An asterisk follows results filed as active; [ ] = remark or other dose.

SMILES | Rab2 wt GTP | Rab7 wt GTP bind | HRas wt GTP bind | Rac1 wt modul | Rac1 act GTP bind | Cdc42 wt
N#C/C(=C/c1ccc(O)c([N+](=O)[O-])c1)C(=O)Nc1ccccc1 | 84 | 102 | 86 | 77* | 87 | 79*
O=C(O)COc1ccccc1/C=N/NC(=O)c1cc(-c2ccc(F)cc2)nc2ccccc12 | 86 | 99 | 87 | 78* | 84 | 82
Cc1nn(-c2ccc(F)cc2)c(Cl)c1/C=C(\CCC(=O)O)c1nc2ccccc2s1 | 76* | 79* | 80 | 72* | 65* | 68*
COc1cc2[nH]c(=O)n(CCC(=O)NCCC(C)C)c(=O)c2cc1OC | 100 | 101 | 101 | 107 | 98 | 103
O=C(CCc1nnc(-c2ccc3c(c2)OCO3)o1)N1CCC(c2ccc(F)cc2)C1 (stereo unspecified) | 82 | 96 | 87 | 88 | 79* | 81
CCOc1ccc2nc(SCc3ccc(CC(=O)O)cc3)c(C#N)cc2c1 | 74* | 88 | 84 | 82 | 76* | 71*
Cc1c(CCC(=O)O)c(=O)oc2cc(O)ccc12 | 98 | 102 | 101 | 100 | 99 | 102
COc1cc(-c2cc(=O)c3ccccc3o2)ccc1O | 94 | 97 | 94 | 93 | 93 | 93
COC(=O)c1ccc(/C=N/Nc2nc(-c3ccc(Cl)cc3Cl)cs2)cc1 | 123*[activator] | 124*[activator] | 121*[activator] | 130*[activator] | 119 | 127*[activator]
Cc1cc(C)cc(NC(=O)C(=S)NCc2ccccc2)c1 | 94 | 100 | 96 | 101 | 98 | 92
CCN=C1S/C(=C\c2cn(CC)c3ccccc23)C(=O)N1CC | 102 | 103 | 102 | 103 | 100 | 100
c1ccc(CN(Cc2ccccc2)c2nn[nH]n2)cc1 | 92 | 103 | 93 | 94 | 89 | 91
O=C(NCC1CCCN(Cc2ccc3nonc3c2)C1)c1cccc(C(F)(F)F)c1 (stereo unspecified) | 97 | 96 | 97 | 98 | 96 | 101
C/C=C/c1ccccc1OCc1ccc(C(=O)O)o1 | 149*[activator] | 134*[activator] | 145*[activator] | 194*[activator] | 146*[activator] | 161*[activator]
COc1ccc(CS(=O)(=O)CC2(O)CCN(C(=O)c3cccc(C(F)(F)F)c3)CC2)cc1 | 98 | 96 | 95 | 98 | 96 | 95
CSc1nnc(C)c(/C=C/Nc2ccc(F)cc2)n1 | 94 | 94 | 94 | 89 | 94 | 93
CC1=NN(c2ccc(Cl)c(C(=O)O)c2)C(=O)/C1=C\c1ccc(-c2ccc(C(=O)O)cc2)o1 | 88 | 91 | 90 | 89 | 87 | 87
Nc1cc(C(=O)O)ccc1Sc1ccccc1C(=O)O | 95 | 96 | 96 | 97 | 93 | 95
Clc1ccc(CNc2ccc3nnc(-c4ccccc4)n3n2)cc1 | 97 | 94 | 97 | 98 | 97 | 98
N#C/C(=C/c1ccc([N+](=O)[O-])cc1)C(=O)Nc1ccccc1O | 93 | 94 | 96 | 98 | 97 | 91
O=C(Nc1cccc(-c2ccc3nncn3n2)c1)c1ccco1 | 87 | 91 | 85 | 77* | 89 | 86
CC(Sc1nc2c(cc1C#N)CCCCC2)C(=O)O (stereo unspecified) | 97 | 103 | 98 | 97 | 94 | 96
CN(/N=C/c1ccc(Br)o1)C1=NS(=O)(=O)c2ccccc21 | 82 | 91 | 86 | 77* | 89 | 83
Cc1ccn2c(NCc3ccc4c(c3)OCO4)c(-c3ccc(O)cc3)nc2c1 | 100 | 82 | 91 | 135*[activator] | 112 | 145*[activator]
COc1ccc(/C=N/NC(=O)CN(Cc2ccccc2)S(=O)(=O)c2ccc3c(c2)OCCO3)cc1 | 88 | 92 | 91 | 89 | 94 | 95
N#C/C(=C\c1ccncc1)c1nc2ccccc2[nH]1 | 42* | 26* | 43* | 31* | 35* | 41*
Cc1nc(Cl)c2c(n1)N(CC(N)=O)C(=O)CO2 | 99 | 100 | 101 | 100 | 99 | 97
